Activity calls are given as the source filed them. The calls were made as follows: active = hit-call score of the fitted dose curve at least 0.9, where 1 is the maximum; inactive = score below 0.9.
Legend:
[1] = ATG_CRE_CIS: Attagene CIS-FACTORIAL HepG2 Assay for human cAMP Responsive Element (CRE) binding protein 3 (AID 2282926); settings: HepG2 CRE cis-reporter, Attagene multiplexed mRNA; actives raise or lower the signal
Method in brief: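 Readout: fluorescently labelled reporter transcripts resolved by capillary electrophoresis after RT-PCR, taken 24 h post-dosing in transfected HepG2. Endogenous transcription factor activity drives each cis-element reporter; gain or loss of signal fitted relative to DMSO control.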

[2] = target: CCAAT/enhancer-binding protein beta (Homo sapiens) (UniProt P17676); experiment: ATG_C_EBP_CIS: Attagene CIS-FACTORIAL HepG2 Assay for human CCAAT/Enhancer Binding Protein (C/EBP) beta (AID 2282927); settings: HepG2 Attagene cis-factorial transcription factor reporter; actives raise or lower the signal
Method in brief: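 HepG2, transient MRTU transfection, 24 h treatment. RT-PCR plus CE fluorescence; DMSO negative control, bidirectional fit.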

[3] = ATG_CMV_CIS: Attagene CIS-FACTORIAL HepG2 Assay for human CMV (Internal Marker) (AID 2282928); settings: HepG2 CMV promoter reporter, transcription factor profiling; actives raise or lower the signal;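 also: endpoint acts as a background internal control marker rather than a target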
Method in brief: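 Reporter transcripts from transfected HepG2 cells are isolated after 24 h of chemical dosing, reverse-transcribed and amplified. Fragments labeled with 6-FAM are cut with HpaI and quantified by capillary electrophoresis; DMSO defines baseline.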

[4] = target: Aryl hydrocarbon receptor (Homo sapiens) (UniProt P35869); experiment: ATG_Ahr_CIS: Attagene CIS-FACTORIAL HepG2 Assay for human Aryl Hydrocarbon Receptor (Ahr) (AID 2282930); settings: HepG2 AhR cis-factorial reporter transcription; actives raise or lower the signal
Method in brief: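 Endogenous factor activity is tracked through cis-promoter reporter units transfected into HepG2 cells. Transcript levels at 24 h are read by fluorescent RT-PCR and capillary electrophoresis, with activity in either direction scored relative to DMSO.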

[5] = ATG_AP_1_CIS: Attagene CIS-FACTORIAL HepG2 Assay for human Activator Protein 1 (AP-1) (AID 2282931); settings: HepG2 Attagene cis-factorial AP-1 reporter mRNA; actives raise or lower the signal
Method in brief: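 We transfected HepG2 cells transiently with a set of cis-regulated reporter transcription units, dosed them for 24 h, and quantified reporter mRNA via RT-PCR and capillary electrophoresis, scoring gain or loss of signal relative to DMSO.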

[6] = ATG_AP_2_CIS: Attagene CIS-FACTORIAL HepG2 Assay for human Activator Protein 2 (AP-2) (AID 2282932); settings: HepG2 AP-2 cis-reporter, Attagene transcription factor profiling; actives raise or lower the signal
Method in brief: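 Liver-derived HepG2 line, cis-reporter system measuring endogenous factors; 24 h dosing; reporter mRNA detected by fluorescent RT-PCR and capillary electrophoresis.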

[7] = ATG_BRE_CIS: Attagene CIS-FACTORIAL HepG2 Assay for human Bone Morphogenetic Protein (BMP) Response Element (BRE) (AID 2282933); settings: HepG2 BMP response element reporter, Attagene transcription factor profiling; actives raise or lower the signal
Method in brief: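 Read-out: reporter mRNA induction quantified by RT-PCR and capillary electrophoresis after 24 h chemical exposure of transfected HepG2 cells. Endogenous factor activity on the BMP response element; gain or loss fitted against DMSO baseline.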

[8] = target: Transcription factor E2F1 (Homo sapiens) (UniProt Q01094); experiment: ATG_E2F_CIS: Attagene CIS-FACTORIAL HepG2 Assay for human E2F Transcription Factor 1 (AID 2282935); settings: HepG2 Attagene cis-reporter, E2F reporter RNA transcripts; actives raise or lower the signal
Method in brief: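 Liver-derived HepG2 cells expressing transfected promoter-driven reporter units received test chemical for 24 hours. Signal gains or losses were fitted bidirectionally against DMSO.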

[9] = ATG_E_Box_CIS: Attagene CIS-FACTORIAL HepG2 Assay for human Enhancer Box (E-box) (AID 2282936); settings: HepG2 E-box cis-reporter transcription, actives raise or lower the signal
Method in brief: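 In this cell-based setup, HepG2 cells bearing transfected promoter-driven reporter units were exposed to chemicals for 24 h; reporter transcripts were amplified, 6-FAM-labelled, cut with HpaI and sized by capillary electrophoresis.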

[10] = ATG_M_61_CIS: Attagene CIS-FACTORIAL HepG2 Assay for M61 Transcription Factor (Internal Marker) (AID 2282937); settings: HepG2 Attagene CIS-FACTORIAL M61 internal marker reporter; actives raise or lower the signal
Method in brief: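 Multiplexed reporter mRNA assay, HepG2 human hepatoma cells, 24 h treatment. Signal: FAM-labelled, HpaI-digested RT-PCR fragments by CE. Fit: bidirectional, baseline DMSO.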

[11] = ATG_EGR_CIS: Attagene CIS-FACTORIAL HepG2 Assay for human Early Growth Response 1 (EGR1) (AID 2282938); settings: HepG2 Attagene CIS-FACTORIAL EGR reporter mRNA; actives raise or lower the signal
Method in brief: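 Multiplexed cis-reporter system in human hepatoma HepG2 cells, transiently transfected. Cells are dosed for 24 h; reporter transcripts are amplified, fluorescently tagged and sized by capillary electrophoresis, with DMSO as negative control.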

[12] = ATG_M_19_CIS: Attagene CIS-FACTORIAL HepG2 Assay for M19 Transcription Factor (Internal Marker) (AID 2282939); settings: HepG2 Attagene CIS-FACTORIAL M19 internal marker reporter; actives raise or lower the signal
Method in brief: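 Readout: fluorescent reporter-transcript fragments by capillary electrophoresis after RT-PCR. Human HepG2 liver cells carried transfected MRTU constructs reporting endogenous transcription-factor activity; exposure 24 h. Gain or loss of signal fitted relative to DMSO.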

[13] = ATG_Ets_CIS: Attagene CIS-FACTORIAL HepG2 Assay for human Erythroblast Transformation Specific (ETS) (AID 2282941); settings: HepG2 ETS cis-reporter transcription, actives raise or lower the signal
Method in brief: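 Bidirectional fit versus DMSO of reporter mRNA signal, detected by RT-PCR and capillary electrophoresis in HepG2 cells transiently transfected with cis-element reporters and dosed 24 h.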

[14] = target: Hepatocyte nuclear factor 3-beta (Homo sapiens) (UniProt Q9Y261); experiment: ATG_FoxA2_CIS: Attagene CIS-FACTORIAL HepG2 Assay for human Forkhead box A2 (FOXA2) (AID 2282942); settings: HepG2 cis-reporter transcription factor activity, 24 h; actives raise or lower the signal
Method in brief: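 Multiplexed cis-element reporter assay in transiently transfected HepG2. Twenty-four hours post-dosing, RNA was reverse-transcribed, amplified, FAM-labelled, HpaI-digested and separated by CE. Activity gain or loss relative to DMSO.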

[15] = ATG_FoxO_CIS: Attagene CIS-FACTORIAL HepG2 Assay for human Forkhead box O (FoxO) (AID 2282943); settings: HepG2 Attagene cis-reporter, FoxO element, mRNA; actives raise or lower the signal
Method in brief: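 Transfected HepG2 reporter cells exposed to test chemical for 24 h; reporter RNA measured by reverse transcription, PCR and fluorescent capillary electrophoresis; curves fitted for increases and decreases against DMSO.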

[16] = ATG_GATA_CIS: Attagene CIS-FACTORIAL HepG2 Assay for human GATA Binding Protein (AID 2282944); settings: HepG2 GATA cis-element reporter, Attagene multiplex mRNA; actives raise or lower the signal
Method in brief: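 Read-out: fluorescent reporter mRNA fragments resolved by capillary electrophoresis after RT-PCR. Human liver HepG2 cells carried transiently transfected cis-regulated reporter constructs; chemicals incubated 24 h; gain or loss of signal fitted relative to DMSO.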

[17] = ATG_GLI_CIS: Attagene CIS-FACTORIAL HepG2 Assay for human Zinc Finger Protein GLI1 (AID 2282945); settings: HepG2, Attagene cis-factorial reporter mRNA, GLI element; actives raise or lower the signal
Method in brief: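 Transiently transfected HepG2 cells report endogenous transcription factor activity via cis-element-driven reporter units. After 24 h compound exposure, reporter mRNA was measured by RT-PCR with capillary electrophoresis; bidirectional fitting against DMSO baseline.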

[18] = target: Retinoic acid receptor alpha (Homo sapiens) (UniProt P10276); experiment: ATG_DR5_RAR_CIS: Attagene CIS-FACTORIAL HepG2 Assay for human Retinoic Acid Receptor Alpha (RARE), DR5 submotif (AID 2282934); settings: HepG2 Attagene cis-factorial RARE DR5 reporter, mRNA; actives raise or lower the signal
Method in brief: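 After 24 h of chemical exposure, transiently transfected HepG2 cells were lysed for total RNA; the DR5-regulated reporter transcript was quantified via RT-PCR and capillary electrophoresis, with activity fitted bidirectionally against DMSO.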

Measured: AC50

CCAAT/enhancer-binding protein beta (Homo sapiens), sequence (P17676 whole entry, looked up): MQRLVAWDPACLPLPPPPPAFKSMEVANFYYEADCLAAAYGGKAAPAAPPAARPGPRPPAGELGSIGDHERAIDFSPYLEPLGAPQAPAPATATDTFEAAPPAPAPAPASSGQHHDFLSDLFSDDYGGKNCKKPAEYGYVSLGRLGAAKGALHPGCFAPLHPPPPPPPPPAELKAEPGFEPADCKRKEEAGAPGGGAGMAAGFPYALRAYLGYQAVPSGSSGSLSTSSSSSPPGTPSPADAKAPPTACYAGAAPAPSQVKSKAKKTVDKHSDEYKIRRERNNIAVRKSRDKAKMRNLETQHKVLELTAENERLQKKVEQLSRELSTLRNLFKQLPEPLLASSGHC
Hepatocyte nuclear factor 3-beta (Homo sapiens), sequence (Q9Y261 whole entry, looked up): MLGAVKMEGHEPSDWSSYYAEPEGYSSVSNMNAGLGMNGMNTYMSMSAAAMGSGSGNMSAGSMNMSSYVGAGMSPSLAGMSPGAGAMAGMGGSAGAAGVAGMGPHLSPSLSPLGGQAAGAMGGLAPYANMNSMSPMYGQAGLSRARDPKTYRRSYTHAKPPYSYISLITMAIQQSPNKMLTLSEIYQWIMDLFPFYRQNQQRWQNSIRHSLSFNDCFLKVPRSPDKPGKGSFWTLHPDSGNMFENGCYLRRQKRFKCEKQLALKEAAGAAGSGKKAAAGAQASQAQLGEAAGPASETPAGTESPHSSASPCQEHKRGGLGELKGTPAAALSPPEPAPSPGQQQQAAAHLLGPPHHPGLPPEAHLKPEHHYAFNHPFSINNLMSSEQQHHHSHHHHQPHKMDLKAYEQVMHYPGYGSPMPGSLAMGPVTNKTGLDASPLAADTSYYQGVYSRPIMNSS
Aryl hydrocarbon receptor (Homo sapiens), sequence (P35869 whole entry, looked up): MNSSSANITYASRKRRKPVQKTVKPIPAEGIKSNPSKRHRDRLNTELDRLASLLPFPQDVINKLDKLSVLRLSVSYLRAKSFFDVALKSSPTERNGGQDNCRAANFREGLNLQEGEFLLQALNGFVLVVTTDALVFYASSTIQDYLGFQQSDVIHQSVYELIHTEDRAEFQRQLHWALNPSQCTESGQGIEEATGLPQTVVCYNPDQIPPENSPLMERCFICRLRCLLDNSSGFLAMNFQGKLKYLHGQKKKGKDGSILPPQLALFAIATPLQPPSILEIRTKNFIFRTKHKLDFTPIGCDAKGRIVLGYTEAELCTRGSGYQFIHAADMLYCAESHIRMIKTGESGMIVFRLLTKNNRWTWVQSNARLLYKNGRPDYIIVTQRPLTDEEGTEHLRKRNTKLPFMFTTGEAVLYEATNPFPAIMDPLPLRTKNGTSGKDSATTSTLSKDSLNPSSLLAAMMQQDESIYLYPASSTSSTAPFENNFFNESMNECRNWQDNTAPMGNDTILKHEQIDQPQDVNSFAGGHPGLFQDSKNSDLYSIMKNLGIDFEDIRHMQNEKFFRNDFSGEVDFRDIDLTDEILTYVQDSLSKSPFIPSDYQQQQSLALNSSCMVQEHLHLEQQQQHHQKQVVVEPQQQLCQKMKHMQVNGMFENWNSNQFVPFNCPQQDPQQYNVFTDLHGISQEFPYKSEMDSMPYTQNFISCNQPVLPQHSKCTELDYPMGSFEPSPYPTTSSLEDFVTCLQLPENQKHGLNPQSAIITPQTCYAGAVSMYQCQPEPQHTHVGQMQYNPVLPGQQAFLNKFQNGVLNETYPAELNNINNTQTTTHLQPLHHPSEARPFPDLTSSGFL
Transcription factor E2F1 (Homo sapiens), sequence (Q01094 whole entry, looked up): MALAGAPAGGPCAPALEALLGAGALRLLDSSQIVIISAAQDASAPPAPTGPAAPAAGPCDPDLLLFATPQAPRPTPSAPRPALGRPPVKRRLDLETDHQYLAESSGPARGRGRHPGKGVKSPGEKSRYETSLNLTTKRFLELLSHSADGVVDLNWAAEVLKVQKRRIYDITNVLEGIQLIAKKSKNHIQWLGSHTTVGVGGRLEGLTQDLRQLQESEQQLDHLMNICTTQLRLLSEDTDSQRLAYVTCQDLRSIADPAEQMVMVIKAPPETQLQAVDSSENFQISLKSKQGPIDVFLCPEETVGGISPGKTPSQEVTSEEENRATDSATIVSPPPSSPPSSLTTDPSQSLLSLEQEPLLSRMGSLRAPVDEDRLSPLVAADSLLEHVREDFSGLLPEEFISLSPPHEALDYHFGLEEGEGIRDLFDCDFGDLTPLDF
Retinoic acid receptor alpha (Homo sapiens), sequence (P10276 whole entry, looked up): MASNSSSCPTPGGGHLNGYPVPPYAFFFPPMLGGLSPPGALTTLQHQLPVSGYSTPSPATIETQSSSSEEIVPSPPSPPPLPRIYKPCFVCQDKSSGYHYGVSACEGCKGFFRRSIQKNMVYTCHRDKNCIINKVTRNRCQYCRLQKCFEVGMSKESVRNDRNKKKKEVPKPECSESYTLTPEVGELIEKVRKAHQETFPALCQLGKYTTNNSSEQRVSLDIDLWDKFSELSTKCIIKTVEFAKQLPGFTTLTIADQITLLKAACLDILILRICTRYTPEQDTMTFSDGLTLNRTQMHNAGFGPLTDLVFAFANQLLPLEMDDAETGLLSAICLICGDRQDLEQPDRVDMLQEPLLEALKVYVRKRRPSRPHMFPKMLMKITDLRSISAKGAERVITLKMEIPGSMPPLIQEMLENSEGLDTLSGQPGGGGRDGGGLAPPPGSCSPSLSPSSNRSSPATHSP

O=c1[nH]nnc2ccccc12
not listed: [18]
inactive: all other assays above

O=C(O)c1ccc([N+](=O)[O-])cc1
not listed: [18]
inactive: all other assays above

O=S(=O)(O)c1cccc2c(S(=O)(=O)O)cccc12
not listed: [16]
inactive: all other assays above

CCC(=O)OCc1ccccc1
not listed: [18]
inactive: all other assays above

CSc1nc(NC2CC2)nc(NC(C)(C)C)n1
active: [3] 60.5 µM | [5] 47.5 µM
not listed: [13]
inactive: all other assays above

Reference: PubChem BioAssay (EPA / NIEHS)
